According to PubChem BioAssay (NCI):
Values joined by “and” are separate entries in the source; they are usually repeats but may differ in a detail not shown here. Equal entries are not always repeated. This is part of a sample that, as a whole, favours compounds with a hit. Of some 79,000 tested, about 15% had one in any assay. Rule as the data show it: active = growth inhibition above about 70%; inactive = the rest.

Columns and labels:
[1] = NCI Yeast Anticancer Drug Screen. Data for the rad50 strain (AID 155);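 also: 0% = growth of vehicle-only cultures of the same strain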; conditions: S. cerevisiae rad50 strain growth inhibition, stronger effect = higher value; at 50.0 µM unless noted
Summary of the method: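 Readout: growth inhibition relative to vehicle-treated cultures. Compound exposure was carried out in a genetically defined yeast strain deficient in DNA damage repair.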

[2] = NCI Yeast Anticancer Drug Screen. Data for the mec2-1 strain (AID 157); conditions: S. cerevisiae mec2-1 strain, stronger effect = higher value; at 50.0 µM unless noted
Summary of the method: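 mec2-1 yeast strain, carrying an alteration in DNA damage repair or cell cycle control, was exposed to compounds; growth inhibition was measured relative to vehicle-treated controls.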

[3] = NCI Yeast Anticancer Drug Screen. Data for the sgs1 mgt1 strain (AID 161);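 also: 0% = growth of cultures given vehicle only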; conditions: S. cerevisiae sgs1 mgt1 strain, stronger effect = higher value; at 50.0 µM unless noted
Summary of the method: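 Compounds are added to genetically altered yeast, and growth is compared with cultures given vehicle alone to give percent inhibition.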

[4] = NCI Yeast Anticancer Drug Screen. Data for the cln2 rad14 strain (AID 165);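 also: 0% = growth equal to vehicle treated cultures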; conditions: S. cerevisiae cln2 rad14 strain, stronger effect = higher value; at 50.0 µM unless noted
Summary of the method: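 Yeast carrying cln2 and rad14 alterations (cell cycle control and DNA damage repair) were exposed to compounds. Growth inhibition was measured against vehicle-treated controls.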

[5] = NCI Yeast Anticancer Drug Screen. Data for the bub3 strain (AID 167); conditions: S. cerevisiae bub3 mutant strain, stronger effect = higher value; at 50.0 µM unless noted
Summary of the method: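 Readout: yeast growth inhibition, expressed relative to vehicle-only wells. The test organism is a mutant strain from a panel with lesions in DNA repair or checkpoint genes.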

[6] = NCI Yeast Anticancer Drug Screen. Data for the mlh1 rad18 strain (AID 175); conditions: S. cerevisiae mlh1 rad18 strain growth inhibition, stronger effect = higher value; at 50.0 µM unless noted
Summary of the method: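 Growth inhibition of the yeast strain was measured after compound exposure and expressed relative to vehicle-treated controls. The strain carries defined defects in DNA damage repair.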

Measured: growth inhibition

COc1cc(OC)cc(C(=O)CC(=O)c2cc(OC)cc(OC)c2)c1
inactive: [1] -49.6% | [2] -38.3% | [3] -69% | [4] -7.9% | [5] -33.4% | [6] -26.1%

O=c1[nH]c2ccc(O)cc2o1
inactive: [1] 33.2% | [2] 17.8% | [3] 27.6% | [4] -10.1% | [5] 12.9% | [6] 22.2%

COC1OC(COS(=O)(=O)c2ccc(C)cc2)C(OS(=O)(=O)c2ccc(C)cc2)C(OS(=O)(=O)c2ccc(C)cc2)C1OS(=O)(=O)c1ccc(C)cc1 (centres undefined)
inactive: [1] -7.45% | [2] -16.5% | [3] -11.7% | [4] -8.6% | [5] 0.75% | [6] 18.6%

C#CCSC(=S)NNc1ccccc1
inactive: [1] 33.1% | [2] 29.1% | [3] 33.1% | [4] 6.2% | [5] 60.8% | [6] 24.8%

NC1=CNC(=O)C1
inactive: [1] 1.65% | [2] 1.45% | [3] -3.05% | [4] -1.65% | [5] 14.1% | [6] -7.4%

O=C1CCCCC(=O)NCCCCCCN1
inactive: [1] -7.95% | [2] -2.65% | [3] -18.4% | [4] -21.4% | [5] -12.4% | [6] 1.85%

C=CSS/C(=C/N(C=O)Cc1cnc(C)nc1N)CCO
inactive: [1] -10.6% | [2] -33.5% | [3] -18.9% | [4] 1.85% | [5] -17.1% | [6] -10%

Cc1ccc(Cl)cc1NC(=O)c1ccccc1
inactive: [1] 3.45% | [2] -1.25% | [3] -8.5% | [4] -28.9% | [5] -18.1% | [6] 14.8%

CO/N=C(/NC(=O)OC)c1ccccc1
inactive: [1] 10.8% | [2] 18.4% | [3] -5% | [4] -20.2% | [5] 14.4% | [6] -15.3%

CCN(CCNS(C)(=O)=O)c1ccc(N)c(C)c1
inactive: [1] -15.3% and -11.2% | [2] -17.2% and -6.1% | [3] -23.1% and -14.5% | [4] 1.5% and -19.1% | [5] -17.9% and 1.95% | [6] -4.05% and 6.35%

CC(C)C1CCC2C(CCC3C(C)(C(=O)O)CCCC23C)C1 (centres undefined)
inactive: [1] -2.35% | [2] 14.1% | [3] -0.85% | [4] 21% | [5] -12.8% | [6] 25.2%

OCCNc1ncnc2c1ncn2C1OC(CO)C(O)C1O (centres undefined)
inactive: [1] 6.3% | [2] 5.25% | [3] -12.3% | [4] -23.9% | [5] -20% | [6] 22%

CSc1nc(N)cc(=O)n1C
inactive: [1] -16.1% | [2] -11.2% | [3] -23.9% | [4] -53.1% | [5] -9.05% | [6] 14.2%

CCN(CC(COc1ccc2c(c1)[n+]([O-])nc(N)[n+]2[O-])OC(C)=O)C(C)=O (centres undefined)
inactive: [1] 42.9% | [2] 38.3% | [3] 41.5% | [4] 40.1% | [5] 25.4% | [6] 41.3%

CCCCCOC(=O)c1ccc(C(C)C)cc1
inactive: [1] 10.2% | [2] -6.2% | [3] 5.15% | [4] 8.5% | [5] 0.6% | [6] 5.1%

OC1(Cc2ccccc2)CCCCCC1
inactive: [1] -2.3% | [2] 1.3% | [3] 2.15% | [4] -64.7% | [5] -0.95% | [6] 1.95%

NNc1nc(N2CCCCC2)c2[nH]cnc2n1
inactive: [1] 1.1% | [2] -7.65% | [3] -5.6% | [4] 0.1% | [5] 11.8% | [6] 4.95%

Fc1ccc(/C=C2/c3cc(Cl)ccc3-c3c(Cl)cc(Cl)cc32)cc1
inactive: [1] 44.6% | [2] 3.25% | [3] 15.7% | [4] -5.1% | [5] -3.5% | [6] 5.5%

Nc1ncnc(Nc2ccc(Cl)cc2Cl)n1
inactive: [1] 5.05% | [2] -11.7% | [3] 5.75% | [4] 1.85% | [5] 5.25% | [6] -7.05%

OC(CN1CCCCC1)c1cc(-c2ccccc2)no1 (centres undefined)
inactive: [1] 31.8% | [2] 11.6% | [3] 33.5% | [4] 24.6% | [5] 23.6% | [6] 16.4%

O=C(O)/C(=C/c1cccs1)c1ccc(F)cc1
inactive: [1] 19.1% | [2] 12.2% | [3] 15% | [4] 28.9% | [5] -3.2% | [6] 3.75%

NC(=S)Nc1ccc(-c2ccccc2)cc1
inactive: [1] 17.4% | [2] 25.9% | [3] 49.1% | [4] -1.65% | [5] 22.8% | [6] 40.3%

N#Cc1c(C(F)(F)F)cc(-c2cccs2)nc1SC(C(=O)Nc1cc(C(F)(F)F)cc(C(F)(F)F)c1)c1ccccc1 (centres undefined)
inactive: [1] 13.6% | [2] -13.8% | [3] 9.5% | [4] 17.3% | [5] 9.1% | [6] 10.4%

CCCCCN=C(N)C(N)=NCCCCC
inactive: [1] 47.8% | [2] 8% | [3] 24.7% | [4] -31.1% | [5] 5.5% | [6] 24.9%

CCOC(=O)CC(CC(=O)OCC)NC(=O)c1ccc(N(C)C(=O)OCc2ccccc2)cc1
inactive: [1] 40.1% | [2] 5.55% | [3] 34.9% | [4] 32.9% | [5] 14.7% | [6] 39.9%

O=C1OCC/C1=C/c1ccc(N=Nc2c(O)ccc3ccccc23)cc1
inactive: [1] 2.4% | [2] -6.05% | [3] 11.1% | [4] 5.5% | [5] 11.7% | [6] 7.05%

COc1cc(C2NC(C(=O)O)CS2)cc(OC)c1OC (centres undefined)
inactive: [1] -22.4% | [2] -14.7% | [3] 0.5% | [4] -19.1% | [5] -9.2% | [6] -5.85%

Cc1ccc(S(=O)(=O)N(C)c2ccc3c(c2)C(=O)c2ccccc2-3)cc1
inactive: [1] 20.6% | [2] 14.2% | [3] 37% | [4] -44.5% | [5] 56% | [6] 26.4%

O=[N+]([O-])c1ccc(N2N=NC(c3ccccc3)C2(c2ccccc2)N2CCOCC2)cc1 (centres undefined)
inactive: [1] 29.6% | [2] -0.9% | [3] 28.4% | [4] 16.7% | [5] 0.95% | [6] 14.6%

CN1CNC(=O)NC1
inactive: [1] -37% and 10.6% | [2] -25.8% and -10.5% | [3] -12.3% and 9.8% | [4] 4.05% and 8.2% | [5] -23.1% and -11.1% | [6] -16.1% and 23.9%

O=C(NCCOC(=O)OCCNC(=O)NC1CCCCC1)NC1CCCCC1
inactive: [1] -12.8% | [2] -30% | [3] 0.9% | [4] 4.1% | [5] 4.1% | [6] -13.5%

c1ccc2[nH]c(CSc3nc4ccccc4s3)nc2c1
inactive: [1] 10.1% | [2] 17.2% | [3] 37.5% | [4] 33.6% | [5] -0.75% | [6] 28.6%

CCCCC1(N=[N+]=[N-])C(=O)C2C=CC=C3c4ccccc4N(C1=O)C32 (centres undefined)
inactive: [1] -1.15% | [2] -11.2% | [3] -5.8% | [4] -43.2% | [5] 34.7% | [6] 2.85%

N#CC(C(=O)/C(=N/Nc1nc(=S)[nH]n1N)C(C#N)c1ccccc1)c1ccccc1 (centres undefined)
inactive: [1] -23.8% | [2] -1.45% | [3] -30.8% | [4] 14.8% | [5] -19.1% | [6] -10.2%

CC(=O)OC1OC(COC(c2ccccc2)(c2ccccc2)c2ccccc2)C(OC(C)=O)C(OC(C)=O)C1OC(C)=O (centres undefined)
inactive: [1] 12.8% | [2] -8.6% | [3] -6.15% | [4] 6.4% | [5] 1.7% | [6] 24.6%

Cc1cccc(C2=N/C(=C\c3ccc(N(C)C)cc3)C(=O)O2)c1
inactive: [1] 20.2% | [2] 6% | [3] 7.7% | [4] 18.2% | [5] 3.05% | [6] -6.1%

C/C(=N\NC(=S)Nc1ccccc1)[C@H]1C2CCC(C2)C1C/C=C\CCCC(=O)O (some centres undefined)
inactive: [1] 26.1% | [2] 17.3% | [3] 25.9% | [4] 48.1% | [5] 37.5% | [6] 13.4%

CC(C)CC(=O)/C=C\c1ccco1
inactive: [1] -15.2% | [2] -33.5% | [3] 1.05% | [4] 1.3% | [5] -10.5% | [6] -7.45%

CCNc1ncnc2c1nnn2CC
inactive: [1] -5.55% | [2] -12.2% | [3] -15.8% | [4] -7.75% | [5] -27.4% | [6] 6.75%
